In ChEMBL document CHEMBL3988442, “University of Dundee, Small-Polar-MMV Screening Library” (2021):
For some assays here: Measured potencies and affinities stand elsewhere.

What was measured:
[1] = target: Protein translocase subunit SecA (Escherichia coli (strain K12)) (UniProt P10408); assay: Assay to Identify E. coli SecA ATPase Inhibitors; type: functional; design: scale not given: direction of the effect not stated beside the values; settings: 30 µM
[2] = target: T1, Ubiquitin-activating enzyme e1, putative (Leishmania donovani (strain BPK282A1)) (UniProt E9BSI1); assay: Leishmania donovani Ubiquitin Activating Enzyme (LdE1); type: functional; design: scale not given: direction of the effect not stated beside the values; settings: 30 µM
T1 sequence (whole entry): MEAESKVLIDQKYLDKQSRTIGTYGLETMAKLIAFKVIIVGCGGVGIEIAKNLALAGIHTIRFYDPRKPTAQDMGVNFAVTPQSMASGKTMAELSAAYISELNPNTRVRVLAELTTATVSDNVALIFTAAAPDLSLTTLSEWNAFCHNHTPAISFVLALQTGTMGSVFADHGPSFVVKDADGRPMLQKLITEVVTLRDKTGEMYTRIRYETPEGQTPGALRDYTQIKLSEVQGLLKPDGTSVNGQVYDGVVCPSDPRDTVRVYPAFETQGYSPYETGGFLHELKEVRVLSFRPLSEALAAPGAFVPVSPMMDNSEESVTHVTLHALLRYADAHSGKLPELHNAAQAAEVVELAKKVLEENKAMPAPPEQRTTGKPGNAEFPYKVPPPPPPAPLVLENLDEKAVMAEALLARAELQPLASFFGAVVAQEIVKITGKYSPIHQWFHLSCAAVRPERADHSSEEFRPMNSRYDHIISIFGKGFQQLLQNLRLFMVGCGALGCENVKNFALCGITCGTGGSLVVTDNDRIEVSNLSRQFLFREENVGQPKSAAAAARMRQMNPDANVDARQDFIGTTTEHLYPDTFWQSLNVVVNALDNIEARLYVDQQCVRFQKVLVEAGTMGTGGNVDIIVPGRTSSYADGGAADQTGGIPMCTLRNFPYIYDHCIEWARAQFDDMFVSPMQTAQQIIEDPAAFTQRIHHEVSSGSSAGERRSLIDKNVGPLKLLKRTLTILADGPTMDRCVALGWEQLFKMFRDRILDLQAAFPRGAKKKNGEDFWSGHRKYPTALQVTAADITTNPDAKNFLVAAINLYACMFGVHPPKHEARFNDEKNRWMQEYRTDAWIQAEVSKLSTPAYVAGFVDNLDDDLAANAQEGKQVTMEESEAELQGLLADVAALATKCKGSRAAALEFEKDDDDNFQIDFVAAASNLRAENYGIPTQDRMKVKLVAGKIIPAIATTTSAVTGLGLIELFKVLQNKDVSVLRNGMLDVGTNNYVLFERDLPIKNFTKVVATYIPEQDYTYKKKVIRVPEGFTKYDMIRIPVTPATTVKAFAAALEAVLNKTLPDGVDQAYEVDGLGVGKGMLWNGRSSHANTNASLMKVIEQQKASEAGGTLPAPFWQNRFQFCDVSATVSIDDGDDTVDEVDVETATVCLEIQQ

[3] = target: T2, Aspartate--tRNA(Asp/Asn) ligase (Mycobacterium tuberculosis (strain ATCC 25618 / H37Rv)) (UniProt P9WFW3); assay: Assay for Asp RNA synthetase-1 from Mycobacterium tuberculosis; type: functional; design: scale not given: direction of the effect not stated beside the values; settings: 30 µM; also: in the data most compounds retested in dose-response had high values
T2 sequence (whole entry): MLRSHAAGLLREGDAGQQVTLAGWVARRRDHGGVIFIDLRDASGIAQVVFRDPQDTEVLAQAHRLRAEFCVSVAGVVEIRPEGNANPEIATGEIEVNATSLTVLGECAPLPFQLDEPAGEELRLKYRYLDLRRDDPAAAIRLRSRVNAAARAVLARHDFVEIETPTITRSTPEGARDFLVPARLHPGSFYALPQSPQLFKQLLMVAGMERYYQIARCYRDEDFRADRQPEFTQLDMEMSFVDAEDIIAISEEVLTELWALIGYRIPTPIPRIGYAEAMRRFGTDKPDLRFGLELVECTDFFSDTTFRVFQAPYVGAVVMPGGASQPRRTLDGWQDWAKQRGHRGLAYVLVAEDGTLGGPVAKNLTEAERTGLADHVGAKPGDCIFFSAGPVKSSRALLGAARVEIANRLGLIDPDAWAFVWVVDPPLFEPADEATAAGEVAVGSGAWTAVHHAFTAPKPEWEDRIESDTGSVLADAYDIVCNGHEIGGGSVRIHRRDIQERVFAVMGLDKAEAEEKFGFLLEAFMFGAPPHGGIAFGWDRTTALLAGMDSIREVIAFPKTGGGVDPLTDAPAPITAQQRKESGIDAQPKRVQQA

[4] = target: AMP-activated protein kinase, AMPK (Homo sapiens) (UniProt P54646+O43741+P54619+Q9UGJ0+Q9Y478+Q13131+Q9UGI9); assay: AMP-dependent Kinase enzyme assay. An in vitro enzyme assay that detects ADP turnover that is directly proportional to AMPK activity. This uses naive AMPK that is activated during the assay with MK-8722; type: functional; design: scale not given: direction of the effect not stated beside the values; settings: 30 µM
[5] = target: Sialic acid-binding Ig-like lectin 9 (Homo sapiens) (UniProt Q9Y336); assay: Hs-Siglec9 ALPHAscreen SOP 20170721; design: scale not given: direction of the effect not stated beside the values; settings: 10 µM
Chain of Sialic acid-binding Ig-like lectin 9 (Homo sapiens) (Q9Y336 whole entry): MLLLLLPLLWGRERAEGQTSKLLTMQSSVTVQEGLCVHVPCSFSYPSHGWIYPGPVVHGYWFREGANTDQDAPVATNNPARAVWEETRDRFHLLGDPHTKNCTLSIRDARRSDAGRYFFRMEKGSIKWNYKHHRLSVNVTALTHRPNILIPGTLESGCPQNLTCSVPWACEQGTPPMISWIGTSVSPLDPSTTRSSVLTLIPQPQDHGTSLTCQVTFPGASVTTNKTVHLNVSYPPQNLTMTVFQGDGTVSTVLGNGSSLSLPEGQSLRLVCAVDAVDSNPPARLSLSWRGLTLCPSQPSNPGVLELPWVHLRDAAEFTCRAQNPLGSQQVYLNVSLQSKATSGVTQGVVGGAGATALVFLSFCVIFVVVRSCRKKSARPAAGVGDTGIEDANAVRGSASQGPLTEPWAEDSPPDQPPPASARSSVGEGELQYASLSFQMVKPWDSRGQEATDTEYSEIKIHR

Trypanosoma cruzi = assay: Trypanosoma cruzi phosphomannomutase and mannose-1-phosphate guanylyltransferase assay; type: functional; design: scale not given: direction of the effect not stated beside the values; settings: 10 µM
[6] = target: T3, Arginase-2, mitochondrial (Homo sapiens) (UniProt P78540); assay: in vitro enzyme assay to detect the production of urea directly proportional to the activity of Arginase II; type: functional; design: scale not given: in the data most compounds retested in dose-response had high values
T3 sequence (whole entry): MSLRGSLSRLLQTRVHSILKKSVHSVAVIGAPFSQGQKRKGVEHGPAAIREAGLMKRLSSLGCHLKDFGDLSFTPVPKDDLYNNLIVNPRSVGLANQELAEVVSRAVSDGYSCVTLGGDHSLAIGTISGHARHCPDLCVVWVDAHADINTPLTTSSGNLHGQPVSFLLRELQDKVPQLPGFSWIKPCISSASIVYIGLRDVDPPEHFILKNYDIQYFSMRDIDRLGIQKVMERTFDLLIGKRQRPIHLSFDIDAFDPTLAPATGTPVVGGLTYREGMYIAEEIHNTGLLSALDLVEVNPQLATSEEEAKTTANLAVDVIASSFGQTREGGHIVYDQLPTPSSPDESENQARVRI

[7] = target: T4, Proteasome subunit beta (Trypanosoma cruzi) (UniProt O96673); assay: Trypanosoma cruzi proteasome chymotrypsin-like activity (TcProtChymo) assay.; type: functional; design: scale not given: in the data most compounds retested in dose-response had high values; settings: 9.37 µM
T4 sequence (whole entry): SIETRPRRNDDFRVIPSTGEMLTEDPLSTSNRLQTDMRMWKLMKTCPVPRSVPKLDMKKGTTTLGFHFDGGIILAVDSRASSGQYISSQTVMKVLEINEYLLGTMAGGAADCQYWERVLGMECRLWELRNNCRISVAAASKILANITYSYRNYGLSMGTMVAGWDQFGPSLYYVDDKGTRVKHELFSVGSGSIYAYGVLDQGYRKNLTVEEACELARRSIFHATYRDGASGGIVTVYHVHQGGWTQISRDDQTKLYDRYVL

Homo sapiens = species: Homo sapiens; assay: To identify inhibition of the IFN signalling (Jak-Stat) pathway via expression of an eGFP reporter gene under the control of an IFN-stimulated response element (ISRE) containing MxA promoter.; type: functional; design: scale not given: direction of the effect not stated beside the values; settings: 30 µM
[8] = target: Shiga toxin 2 (Escherichia coli O157:H7) (UniProt P09385+P09386); assay: E. coli 0.157:H7 Shiga Toxin SOP - stx2 screening assay; type: functional; design: scale not given: direction of the effect not stated beside the values; settings: 30 µM
[9] = target: T5, Tyrosyl-tRNA synthetase, putative (Trypanosoma cruzi (strain CL Brener)) (UniProt Q4DSP6); assay: Trypanosoma cruzi tyrosyl tRNA synthetase (TcYRS) _High Tyrosine SOP; type: functional; design: scale not given: in the data most compounds retested in dose-response had high values; settings: 30 µM
T5 sequence (whole entry): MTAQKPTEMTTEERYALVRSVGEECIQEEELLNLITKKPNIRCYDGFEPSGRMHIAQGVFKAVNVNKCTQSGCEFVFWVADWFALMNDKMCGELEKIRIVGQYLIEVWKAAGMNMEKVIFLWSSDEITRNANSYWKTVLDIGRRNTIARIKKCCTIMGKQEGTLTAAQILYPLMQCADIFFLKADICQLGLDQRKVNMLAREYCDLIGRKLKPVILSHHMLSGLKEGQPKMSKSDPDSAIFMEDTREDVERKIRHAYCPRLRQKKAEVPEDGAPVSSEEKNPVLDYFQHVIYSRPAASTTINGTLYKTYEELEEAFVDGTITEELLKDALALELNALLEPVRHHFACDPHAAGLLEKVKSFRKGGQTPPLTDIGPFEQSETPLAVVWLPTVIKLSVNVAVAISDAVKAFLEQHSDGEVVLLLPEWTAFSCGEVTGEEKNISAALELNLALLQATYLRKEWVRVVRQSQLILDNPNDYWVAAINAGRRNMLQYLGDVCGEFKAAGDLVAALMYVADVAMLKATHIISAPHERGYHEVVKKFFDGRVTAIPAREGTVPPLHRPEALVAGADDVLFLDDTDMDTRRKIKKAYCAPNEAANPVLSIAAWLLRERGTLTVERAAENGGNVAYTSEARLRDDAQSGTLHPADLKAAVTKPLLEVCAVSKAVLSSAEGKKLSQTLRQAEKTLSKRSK

[10] = target: T5, Tyrosyl-tRNA synthetase, putative (Trypanosoma cruzi (strain CL Brener)); assay: Trypanosoma cruzi tyrosyl tRNA synthetase (TcYRS) SOP; type: functional; design: scale not given: direction of the effect not stated beside the values; settings: 30 µM
[11] = target: Chromo domain-containing protein 1 (Saccharomyces cerevisiae (strain ATCC 204508 / S288c) (Baker's yeast)) (UniProt P32657); assay: ScCHD-1 Enzyme Inhibition Assay; type: functional; design: scale not given: in the data most compounds retested in dose-response had high values; settings: 30 µM
Chain of Chromo domain-containing protein 1 (Saccharomyces cerevisiae (strain ATCC 204508 / S288c) (Baker's yeast)) (P32657 whole entry, the tested form may be a part): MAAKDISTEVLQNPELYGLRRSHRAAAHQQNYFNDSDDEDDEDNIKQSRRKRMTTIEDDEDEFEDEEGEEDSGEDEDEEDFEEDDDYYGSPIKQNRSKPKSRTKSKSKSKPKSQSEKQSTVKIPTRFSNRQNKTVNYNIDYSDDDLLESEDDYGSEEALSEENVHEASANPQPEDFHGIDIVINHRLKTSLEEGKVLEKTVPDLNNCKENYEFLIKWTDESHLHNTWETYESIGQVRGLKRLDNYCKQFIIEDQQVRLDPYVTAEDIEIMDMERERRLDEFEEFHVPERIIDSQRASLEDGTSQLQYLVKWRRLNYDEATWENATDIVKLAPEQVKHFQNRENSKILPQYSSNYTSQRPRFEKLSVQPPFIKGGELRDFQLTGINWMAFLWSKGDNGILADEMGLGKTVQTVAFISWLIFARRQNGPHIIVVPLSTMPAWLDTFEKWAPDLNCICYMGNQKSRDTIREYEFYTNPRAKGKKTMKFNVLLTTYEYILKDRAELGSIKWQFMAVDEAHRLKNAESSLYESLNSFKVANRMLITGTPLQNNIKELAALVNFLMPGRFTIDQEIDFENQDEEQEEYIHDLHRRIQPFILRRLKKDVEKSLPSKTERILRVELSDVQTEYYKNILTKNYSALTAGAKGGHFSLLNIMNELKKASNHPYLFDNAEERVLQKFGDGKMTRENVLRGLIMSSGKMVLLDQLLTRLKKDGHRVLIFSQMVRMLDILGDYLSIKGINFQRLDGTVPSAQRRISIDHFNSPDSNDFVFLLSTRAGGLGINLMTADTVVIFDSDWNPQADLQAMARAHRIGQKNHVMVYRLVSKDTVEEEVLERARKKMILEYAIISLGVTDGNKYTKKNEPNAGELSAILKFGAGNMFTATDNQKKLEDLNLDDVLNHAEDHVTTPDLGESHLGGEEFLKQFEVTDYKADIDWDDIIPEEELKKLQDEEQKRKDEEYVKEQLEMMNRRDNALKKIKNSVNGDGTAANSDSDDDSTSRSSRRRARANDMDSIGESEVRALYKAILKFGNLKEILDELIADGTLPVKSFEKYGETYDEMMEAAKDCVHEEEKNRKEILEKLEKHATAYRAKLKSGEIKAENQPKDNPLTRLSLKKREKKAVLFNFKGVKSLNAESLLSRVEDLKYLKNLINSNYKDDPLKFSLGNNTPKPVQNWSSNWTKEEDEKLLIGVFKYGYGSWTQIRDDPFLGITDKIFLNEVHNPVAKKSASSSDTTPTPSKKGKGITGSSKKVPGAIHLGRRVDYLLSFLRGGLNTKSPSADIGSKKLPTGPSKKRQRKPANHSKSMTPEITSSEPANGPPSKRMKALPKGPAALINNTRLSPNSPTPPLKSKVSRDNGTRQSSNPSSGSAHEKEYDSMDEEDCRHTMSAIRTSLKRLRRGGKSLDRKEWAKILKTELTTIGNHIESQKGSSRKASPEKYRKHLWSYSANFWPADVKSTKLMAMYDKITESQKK

[12] = target: T6, Methionyl-tRNA synthetase, putative (Leishmania donovani (strain BPK282A1)) (UniProt E9BF75); assay: Leishmania donovani Methionine tRNA synthetase (LdMetRS):v7. Dose response assay; type: functional; design: conc 80 nM, time 150 minutes
T6 sequence (whole entry): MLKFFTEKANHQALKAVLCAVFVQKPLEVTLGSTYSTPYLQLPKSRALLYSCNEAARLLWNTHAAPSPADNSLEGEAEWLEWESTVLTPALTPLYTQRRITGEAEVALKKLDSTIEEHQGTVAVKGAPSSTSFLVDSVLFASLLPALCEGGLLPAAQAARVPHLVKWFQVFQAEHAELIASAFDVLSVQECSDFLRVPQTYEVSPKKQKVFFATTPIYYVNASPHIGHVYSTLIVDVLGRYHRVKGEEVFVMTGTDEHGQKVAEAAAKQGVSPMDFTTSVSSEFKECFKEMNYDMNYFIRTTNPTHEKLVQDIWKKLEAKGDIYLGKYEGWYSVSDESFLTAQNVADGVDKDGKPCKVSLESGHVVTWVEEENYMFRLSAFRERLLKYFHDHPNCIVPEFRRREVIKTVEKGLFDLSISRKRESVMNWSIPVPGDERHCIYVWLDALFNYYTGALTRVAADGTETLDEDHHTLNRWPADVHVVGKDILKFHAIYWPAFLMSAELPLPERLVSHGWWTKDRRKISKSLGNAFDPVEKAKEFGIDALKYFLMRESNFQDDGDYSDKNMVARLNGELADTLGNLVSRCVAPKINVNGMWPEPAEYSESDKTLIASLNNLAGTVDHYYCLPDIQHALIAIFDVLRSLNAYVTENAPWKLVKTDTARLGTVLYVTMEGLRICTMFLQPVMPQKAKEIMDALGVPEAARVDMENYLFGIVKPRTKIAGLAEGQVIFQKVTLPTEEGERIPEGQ

Chain of Protein translocase subunit SecA (Escherichia coli (strain K12)) (P10408 whole entry): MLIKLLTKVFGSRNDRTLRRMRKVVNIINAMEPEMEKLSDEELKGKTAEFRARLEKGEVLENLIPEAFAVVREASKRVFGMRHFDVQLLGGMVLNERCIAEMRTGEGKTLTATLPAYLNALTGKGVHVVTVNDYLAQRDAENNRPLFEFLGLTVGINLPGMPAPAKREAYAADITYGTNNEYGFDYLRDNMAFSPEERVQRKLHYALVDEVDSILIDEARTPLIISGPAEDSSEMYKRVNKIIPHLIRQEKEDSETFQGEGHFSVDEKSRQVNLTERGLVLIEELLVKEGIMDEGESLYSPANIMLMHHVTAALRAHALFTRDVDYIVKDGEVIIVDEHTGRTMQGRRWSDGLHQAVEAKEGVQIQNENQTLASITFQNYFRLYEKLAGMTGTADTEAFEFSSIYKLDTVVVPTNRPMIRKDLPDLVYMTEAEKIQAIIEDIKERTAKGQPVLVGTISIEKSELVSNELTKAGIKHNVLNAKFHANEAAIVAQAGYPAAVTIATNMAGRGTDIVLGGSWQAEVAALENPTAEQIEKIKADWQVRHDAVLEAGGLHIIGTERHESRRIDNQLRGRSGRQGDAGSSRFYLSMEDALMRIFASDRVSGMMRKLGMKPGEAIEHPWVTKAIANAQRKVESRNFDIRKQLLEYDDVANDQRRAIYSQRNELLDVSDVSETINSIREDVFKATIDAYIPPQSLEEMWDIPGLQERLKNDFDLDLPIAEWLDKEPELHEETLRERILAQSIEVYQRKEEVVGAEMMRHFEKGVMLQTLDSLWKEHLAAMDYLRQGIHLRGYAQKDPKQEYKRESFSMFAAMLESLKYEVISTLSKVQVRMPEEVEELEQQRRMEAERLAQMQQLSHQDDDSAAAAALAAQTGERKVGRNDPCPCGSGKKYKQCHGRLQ

Structure (SMILES) | Percent Effect [1] [%] | Percent Effect [2] [%] | Percent Effect [3] [%] | Percent Effect [4] [%] | Percent Effect [5] [%] | Percent Effect (Trypanosoma cruzi) [%] | Percent Effect ([6]; 30 µM) [%] | Percent Effect ([6]; 33.3 µM) [%] | Percent Effect [7] [%] | Percent Effect (Homo sapiens) [%] | Percent Effect [8] [%] | Percent Effect [9] [%] | Percent Effect [10] [%] | Percent Effect [11] [%] | PXC50 ([12]; MAX_EFFECT 11.87904968) | PXC50 ([12]; MAX_EFFECT 16.92015209) | PXC50 ([12]; BOTTOM -4.203249798, HILLSLOPE 1.160005452, MAX_EFFECT 61.75908222, TOP 67.85944211)
O=C1CSC(c2ccc(O)c(Cl)c2)c2c(n(C3CCOCC3)[nH]c2=O)N1 (stereo unspecified) | -3.7 | 20 | -0.726 | 0.0426 | 4.6 | 2.36 | 4.87 | -14.3 | 8.87 | 8.4 | -12.7 | 9.52 | 17.9 | -15.1 |  |  | 
c1cc(NC2CC3(CCN(Cc4cc[nH]n4)C3)C2)ncn1 (stereo unspecified) | -3.9 | -4.05 | -4.78 | 5.87 | 0.0436 | 5.73 |  | -3.02 | 2.18 | -4.19 | 0.0104 | 2.15 | 3.9 | -8.87 |  |  | 
COc1ccc(Cl)cc1Cl |  |  |  |  |  |  |  |  |  |  |  |  |  |  | < 3 | < 3 | 
COc1ccc(CN2C[C@@H]3OCCN(c4ncccn4)[C@@H]3C2)cc1 | 1.18 | 0 | 3.34 | 11.4 | 2.48 | -4.13 |  | 2.1 | 3.61 | 22.3 | -20 | 1.06 | -1.28 | 0.371 |  |  | 
Clc1cc(Cl)cc(CNCCc2ccccc2)c1 |  |  |  |  |  |  |  |  |  |  |  |  |  |  |  |  | 3.6
c1ccc(CO[C@@H]2CO[C@@]3(CCN(Cc4ccccn4)C3)C2)nc1 | -5.26 | 6.67 | 0.581 | 5.55 | 4.84 | -1.18 |  | 4.75 | 6.84 | -42 | -15.8 | 5.29 | 5.13 | -3.05 |  |  | 
